We go through eight compounds from PubChem BioAssay (NCI).

The panel holds about 83,000 compounds, 20% with a hit somewhere; the sample as a whole holds those more often.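 Plates (96-well) were seeded with cells, treated with compound at one concentration, and incubated for 48 hours before percent growth was determined.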 Unmarked numbers belong to inactive results. Active and inactive are the calls of the source. The calls were made as follows: active = growth percent below 10; inactive = the rest.

Among the test systems are NCI-H23 lung; NCI-H226 lung; NCI-H322M lung; HOP-62 NSCLC; NCI-H460 lung; HOP-92 NSCLC; NCI-H522 lung; A549/ATCC NSCLC; 786-0 renal; K-562 leukemia; MALME-3M melanoma; MDA-MB-231 breast; RXF 393 renal; SF-268 CNS; SF-295 CNS; SF-539 CNS; UACC-257 melanoma; M14 melanoma; COLO 205 colon; DU-145 prostate.
Common to all, as to assay: NCI-60 one-dose screen, 48 h (100 = growth as untreated, 0 = no growth, -100 = all killed)
Holding throughout (conditions): 10 µM unless noted

Regarding `Cc1ccc(NSc2ccccc2[N+](=O)[O-])cc1`, the growth is 44.6% in the experiment on NCI-H23 lung; 65.5% with NCI-H226 lung; 38.6% in the experiment on NCI-H322M lung; 24.8% with HOP-62 NSCLC; 14.7% with NCI-H460 lung; 37.7% in the experiment on HOP-92 NSCLC. The growth with NCI-H522 lung is 12.7%; in the experiment on A549/ATCC NSCLC it was 20.5%; with 786-0 renal it was 40.2%; in the experiment with K-562 leukemia, 16.9%; in the experiment with MALME-3M melanoma, 44.9%; with MDA-MB-231 breast it was 53.7%. Besides, the growth in the experiment on RXF 393 renal is -6.02% (active); in the experiment on SF-268 CNS, 48.7%; in the experiment with SF-295 CNS, 11.4%; in the experiment on SF-539 CNS it was -12.3% (active); with UACC-257 melanoma, 58.1%; with M14 melanoma, 7.95% (active).
Regarding `Cc1ccc(NC(=O)C(Cl)Cl)cc1`, the growth with NCI-H23 lung was 95.8%; in the experiment on NCI-H226 lung, 79.1%; with NCI-H322M lung it was 84.1%; in the experiment on HOP-62 NSCLC, 98.4%; in the experiment on NCI-H460 lung, 102%; with HOP-92 NSCLC, 98.2%. The growth was 80.9% in the experiment with NCI-H522 lung; 90.8% in the experiment on A549/ATCC NSCLC; 104% in the experiment on 786-0 renal; 106% in the experiment with K-562 leukemia; 92.7% in the experiment on MALME-3M melanoma; 99.1% in the experiment on MDA-MB-231 breast. The growth in the experiment on RXF 393 renal was 119%; in the experiment with SF-268 CNS it was 105%; with SF-295 CNS it was 97.8%; in the experiment on SF-539 CNS it was 98.4%; in the experiment on UACC-257 melanoma it was 92%; in the experiment with M14 melanoma, 109%.
Turning to `Cc1ccccc1NC(=O)CN(C)C`, the growth in the experiment with NCI-H23 lung is 95.7%; in the experiment with NCI-H226 lung it was 97.9%; in the experiment on NCI-H322M lung, 89.9%; in the experiment with HOP-62 NSCLC, 97.9%; in the experiment with NCI-H460 lung, 113%; in the experiment on HOP-92 NSCLC, 123%. Further, the growth in the experiment with NCI-H522 lung is 82.6%; with A549/ATCC NSCLC, 95.7%; with 786-0 renal, 99.7%; in the experiment on K-562 leukemia, 0.938% (active); with MALME-3M melanoma it was 87.2%; in the experiment on MDA-MB-231 breast, 105%. Further, the growth with RXF 393 renal is 124%; in the experiment with SF-268 CNS, 103%; in the experiment with SF-295 CNS it was 97.3%; with SF-539 CNS, 98.3%; in the experiment with UACC-257 melanoma, 99.3%; with M14 melanoma it was 104%.
With `CCOc1cc(N)ccc1C(=O)NCCCN(CC)CC`, the growth in the experiment on NCI-H23 lung was 87.9%; in the experiment with NCI-H226 lung, 93.6%; in the experiment on NCI-H322M lung it was 100%; with HOP-62 NSCLC, 98.3%; in the experiment with NCI-H460 lung it was 110%; in the experiment with HOP-92 NSCLC it was 90.6%. The growth in the experiment with NCI-H522 lung is 98.2%; in the experiment with A549/ATCC NSCLC it was 104%; in the experiment on 786-0 renal, 100%; in the experiment on K-562 leukemia it was 80.3%; with MALME-3M melanoma, 96.3%; with MDA-MB-231 breast it was 93.2%. Further, the growth with RXF 393 renal was 90.7%; with SF-268 CNS it was 103%; in the experiment with SF-295 CNS it was 103%; with SF-539 CNS, 100%; in the experiment on UACC-257 melanoma it was 102%; in the experiment with M14 melanoma, 96.1%.
Regarding `COc1cc(-c2ccc(N=Nc3c(O)c(C(=O)Nc4ccccc4OC)cc4ccccc34)c(OC)c2)ccc1N=Nc1c(O)c(C(=O)Nc2ccccc2OC)cc2ccccc12`, the growth in the experiment with NCI-H23 lung is 93.5%; in the experiment with NCI-H226 lung, 94.1%; in the experiment on NCI-H322M lung, 86.8%; in the experiment on HOP-62 NSCLC it was 80.6%; in the experiment on NCI-H460 lung, 99.6%; in the experiment with HOP-92 NSCLC, 77.6%. Besides, the growth in the experiment on NCI-H522 lung was 90.4%; in the experiment on A549/ATCC NSCLC it was 95.6%; with 786-0 renal, 87.2%; in the experiment on K-562 leukemia it was 90.6%; with MALME-3M melanoma it was 90.6%; with MDA-MB-231 breast, 76.2%. In addition, the growth is 93.1% with RXF 393 renal; 87.5% in the experiment with SF-268 CNS; 95.1% in the experiment with SF-295 CNS; 103% with SF-539 CNS; 109% with UACC-257 melanoma; 90.7% in the experiment with M14 melanoma.
Consider `O=C1c2ccccc2C2(c3ccc(O)cc3)c3ccccc3Oc3cccc1c32` (centres undefined), for which the growth in the experiment on NCI-H23 lung is 33.4%; in the experiment with NCI-H226 lung it was 85.9%; in the experiment on NCI-H322M lung, 32.5%; with HOP-62 NSCLC it was 31.5%; with NCI-H460 lung it was 11.3%; in the experiment on HOP-92 NSCLC, 29.9%. Also, the growth in the experiment on NCI-H522 lung is 48.6%; in the experiment on A549/ATCC NSCLC, 29%; in the experiment with 786-0 renal, 40.6%; with K-562 leukemia, 19.8%; in the experiment on MALME-3M melanoma it was 66.4%; in the experiment on MDA-MB-231 breast, 21.8%. In addition, the growth with RXF 393 renal is 11%; in the experiment on SF-268 CNS, 40.3%; with SF-295 CNS, 21.3%; in the experiment on SF-539 CNS, -1.29% (active); with UACC-257 melanoma, 48%; with M14 melanoma, 0.454% (active).
As for `CCOC(=O)C(=CNc1ccccc1[N+](=O)[O-])C(=O)OCC`, the growth in the experiment on NCI-H23 lung was 99%; with NCI-H226 lung, 88.1%; in the experiment with NCI-H322M lung it was 96.3%; in the experiment on HOP-62 NSCLC it was 107%; in the experiment with NCI-H460 lung, 105%; in the experiment on HOP-92 NSCLC, 80.6%. For the same compound, the growth in the experiment on NCI-H522 lung is 89.5%; in the experiment with A549/ATCC NSCLC, 88.5%; with 786-0 renal it was 97.2%; in the experiment with K-562 leukemia it was 96.7%; in the experiment with MALME-3M melanoma it was 115%; with MDA-MB-231 breast it was 98.6%. Also, the growth with RXF 393 renal was 104%; in the experiment on SF-268 CNS, 105%; in the experiment on SF-295 CNS it was 98.6%; in the experiment with SF-539 CNS, 97.7%; in the experiment with UACC-257 melanoma it was 94.2%; in the experiment on M14 melanoma it was 118%.
Take `Cc1nc2ccccc2c(/C=C/c2ccc(Cl)cc2)c1C(=O)/C=C/c1ccc(Cl)cc1`: the growth is -19.7% (active) with NCI-H23 lung; -40.6% (active) in the experiment with NCI-H226 lung; 5.27% (active) in the experiment with NCI-H322M lung; -7.32% (active) with HOP-62 NSCLC; -76.3% (active) with NCI-H460 lung; -59.9% (active) in the experiment with HOP-92 NSCLC. Also, the growth in the experiment on NCI-H522 lung is -14.6% (active); in the experiment with A549/ATCC NSCLC, 56.9%; with COLO 205 colon, -24.5% (active); in the experiment with DU-145 prostate, -70.5% (active); in the experiment on K-562 leukemia, 2% (active); in the experiment with MALME-3M melanoma, -54.1% (active). Also, the growth is -34.1% (active) with MDA-MB-231 breast; -72.4% (active) in the experiment on RXF 393 renal; 25.8% in the experiment with SF-268 CNS; -65.6% (active) in the experiment with SF-295 CNS; -88.4% (active) in the experiment with SF-539 CNS; -17.2% (active) in the experiment with UACC-257 melanoma.
